# According to the supplement of paper PMC4466140:
# Biological target: AgAbp1
# Assay: SPOT peptide array binding signal intensity (averaged, normalized) (arbitrary units (background-subtracted, floor 0; scale differs between SH3 domains)); higher = stronger binding of the SH3 domain to the peptide
# Summary of the method: (§1)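 Binding signal is given in arbitrary units that differ between domains and is the normalized, background-subtracted spot intensity averaged across replicates. Each GST-SH3 fusion from one of four yeast species was made in E. coli BL21(DE3), purified on glutathione Sepharose and incubated at 10 μg/ml overnight at 4°C on cellulose-bound synthetic 15-mer peptides in which cysteines were replaced by serines. Detection used anti-GST antibody, an HRP anti-mouse secondary and luminol, followed by imaging and Genespotter quantification.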
row,Binder,SPOT peptide array binding signal intensity
1,SLSRRRFSLPSMPNV,83.5

# Biological target: AgBbc1
# Assay: as above
# Summary of the method: as §1
row,Binder,SPOT peptide array binding signal intensity
1,SLSRRRFSLPSMPNV,114

# Biological target: AgBem1-D1
# Assay: as above
# Summary of the method: as §1
row,Binder,SPOT peptide array binding signal intensity
1,SLSRRRFSLPSMPNV,418

# Biological target: AgBzz1-D1
# Assay: as above
# Summary of the method: as §1
row,Binder,SPOT peptide array binding signal intensity
1,SLSRRRFSLPSMPNV,44.5

# Biological target: AgBzz1-D2
# Assay: as above
# Summary of the method: as §1
row,Binder,SPOT peptide array binding signal intensity
1,SLSRRRFSLPSMPNV,72.5

# Biological target: AgCyk3
# Assay: as above
# Summary of the method: as §1
row,Binder,SPOT peptide array binding signal intensity
1,SLSRRRFSLPSMPNV,6.5

# Biological target: AgFus1
# Assay: as above
# Summary of the method: as §1
row,Binder,SPOT peptide array binding signal intensity
1,SLSRRRFSLPSMPNV,404

# Biological target: AgHof1
# Assay: as above
# Summary of the method: as §1
row,Binder,SPOT peptide array binding signal intensity
1,SLSRRRFSLPSMPNV,158

# Biological target: AgHse1
# Assay: as above
# Summary of the method: as §1
row,Binder,SPOT peptide array binding signal intensity
1,SLSRRRFSLPSMPNV,1010

# Biological target: AgLsb1
# Assay: as above
# Summary of the method: as §1
row,Binder,SPOT peptide array binding signal intensity
1,SLSRRRFSLPSMPNV,1240

# Biological target: AgLsb4
# Assay: as above
# Summary of the method: as §1
row,Binder,SPOT peptide array binding signal intensity
1,SLSRRRFSLPSMPNV,41.5

# Biological target: AgMyo5
# Assay: as above
# Summary of the method: as §1
row,Binder,SPOT peptide array binding signal intensity
1,SLSRRRFSLPSMPNV,3

# Biological target: AgNbp2
# Assay: as above
# Summary of the method: as §1
row,Binder,SPOT peptide array binding signal intensity
1,SLSRRRFSLPSMPNV,97.5

# Biological target: AgRvs167
# Assay: as above
# Summary of the method: as §1
row,Binder,SPOT peptide array binding signal intensity
1,SLSRRRFSLPSMPNV,5

# Biological target: AgSho1
# Assay: as above
# Summary of the method: as §1
row,Binder,SPOT peptide array binding signal intensity
1,SLSRRRFSLPSMPNV,28

# Biological target: AgSla1-D1-D2
# Assay: as above
# Summary of the method: as §1
row,Binder,SPOT peptide array binding signal intensity
1,SLSRRRFSLPSMPNV,60

# Biological target: AgSla1-D3
# Assay: as above
# Summary of the method: as §1
row,Binder,SPOT peptide array binding signal intensity
1,SLSRRRFSLPSMPNV,6

# Biological target: CaAbp1-D1
# Assay: as above
# Summary of the method: as §1
row,Binder,SPOT peptide array binding signal intensity
1,SLSRRRFSLPSMPNV,872

# Biological target: CaAbp1-D2
# Assay: as above
# Summary of the method: as §1
row,Binder,SPOT peptide array binding signal intensity
1,SLSRRRFSLPSMPNV,370

# Biological target: CaBbc1
# Assay: as above
# Summary of the method: as §1
row,Binder,SPOT peptide array binding signal intensity
1,SLSRRRFSLPSMPNV,471

# Biological target: CaBem1-D1
# Assay: as above
# Summary of the method: as §1
row,Binder,SPOT peptide array binding signal intensity
1,SLSRRRFSLPSMPNV,112

# Biological target: CaBzz1-D1
# Assay: as above
# Summary of the method: as §1
row,Binder,SPOT peptide array binding signal intensity
1,SLSRRRFSLPSMPNV,183

# Biological target: CaBzz1-D2
# Assay: as above
# Summary of the method: as §1
row,Binder,SPOT peptide array binding signal intensity
1,SLSRRRFSLPSMPNV,189

# Biological target: CaCyk3
# Assay: as above
# Summary of the method: as §1
row,Binder,SPOT peptide array binding signal intensity
1,SLSRRRFSLPSMPNV,87.5

# Biological target: CaFus1
# Assay: as above
# Summary of the method: as §1
row,Binder,SPOT peptide array binding signal intensity
1,SLSRRRFSLPSMPNV,1080

# Biological target: CaHof1
# Assay: as above
# Summary of the method: as §1
row,Binder,SPOT peptide array binding signal intensity
1,SLSRRRFSLPSMPNV,0.5

# Biological target: CaHse1
# Assay: as above
# Summary of the method: as §1
row,Binder,SPOT peptide array binding signal intensity
1,SLSRRRFSLPSMPNV,62.8

# Biological target: CaLsb1
# Assay: as above
# Summary of the method: as §1
row,Binder,SPOT peptide array binding signal intensity
1,SLSRRRFSLPSMPNV,13

# Biological target: CaLsb4
# Assay: as above
# Summary of the method: as §1
row,Binder,SPOT peptide array binding signal intensity
1,SLSRRRFSLPSMPNV,52.5

# Biological target: CaMyo5
# Assay: as above
# Summary of the method: as §1
row,Binder,SPOT peptide array binding signal intensity
1,SLSRRRFSLPSMPNV,14.5

# Biological target: CaNbp2
# Assay: as above
# Summary of the method: as §1
row,Binder,SPOT peptide array binding signal intensity
1,SLSRRRFSLPSMPNV,282

# Biological target: CaRvs167
# Assay: as above
# Summary of the method: as §1
row,Binder,SPOT peptide array binding signal intensity
1,SLSRRRFSLPSMPNV,27

# Biological target: CaRvs167-3
# Assay: as above
# Summary of the method: as §1
row,Binder,SPOT peptide array binding signal intensity
1,SLSRRRFSLPSMPNV,152

# Biological target: CaSho1
# Assay: as above
# Summary of the method: as §1
row,Binder,SPOT peptide array binding signal intensity
1,SLSRRRFSLPSMPNV,477

# Biological target: CaSla1-D1-D2
# Assay: as above
# Summary of the method: as §1
row,Binder,SPOT peptide array binding signal intensity
1,SLSRRRFSLPSMPNV,471

# Biological target: CaSla1-D3
# Assay: as above
# Summary of the method: as §1
row,Binder,SPOT peptide array binding signal intensity
1,SLSRRRFSLPSMPNV,133

# Biological target: ScAbp1
# Assay: as above
# Summary of the method: as §1
row,Binder,SPOT peptide array binding signal intensity
1,SLSRRRFSLPSMPNV,94

# Biological target: ScBbc1
# Assay: as above
# Summary of the method: as §1
row,Binder,SPOT peptide array binding signal intensity
1,SLSRRRFSLPSMPNV,26.5

# Biological target: ScBem1-D1
# Assay: as above
# Summary of the method: as §1
row,Binder,SPOT peptide array binding signal intensity
1,SLSRRRFSLPSMPNV,28

# Biological target: ScBzz1-D1
# Assay: as above
# Summary of the method: as §1
row,Binder,SPOT peptide array binding signal intensity
1,SLSRRRFSLPSMPNV,54

# Biological target: ScBzz1-D2
# Assay: as above
# Summary of the method: as §1
row,Binder,SPOT peptide array binding signal intensity
1,SLSRRRFSLPSMPNV,29.5

# Biological target: ScCyk3
# Assay: as above
# Summary of the method: as §1
row,Binder,SPOT peptide array binding signal intensity
1,SLSRRRFSLPSMPNV,192

# Biological target: ScFus1
# Assay: as above
# Summary of the method: as §1
row,Binder,SPOT peptide array binding signal intensity
1,SLSRRRFSLPSMPNV,256

# Biological target: ScHof1
# Assay: as above
# Summary of the method: as §1
row,Binder,SPOT peptide array binding signal intensity
1,SLSRRRFSLPSMPNV,3

# Biological target: ScHse1
# Assay: as above
# Summary of the method: as §1
row,Binder,SPOT peptide array binding signal intensity
1,SLSRRRFSLPSMPNV,1590

# Biological target: ScLsb1
# Assay: as above
# Summary of the method: as §1
row,Binder,SPOT peptide array binding signal intensity
1,SLSRRRFSLPSMPNV,348

# Biological target: ScLsb2
# Assay: as above
# Summary of the method: as §1
row,Binder,SPOT peptide array binding signal intensity
1,SLSRRRFSLPSMPNV,42

# Biological target: ScLsb3
# Assay: as above
# Summary of the method: as §1
row,Binder,SPOT peptide array binding signal intensity
1,SLSRRRFSLPSMPNV,181

# Biological target: ScLsb4
# Assay: as above
# Summary of the method: as §1
row,Binder,SPOT peptide array binding signal intensity
1,SLSRRRFSLPSMPNV,9.5

# Biological target: ScMyo3
# Assay: as above
# Summary of the method: as §1
row,Binder,SPOT peptide array binding signal intensity
1,SLSRRRFSLPSMPNV,9.5

# Biological target: ScMyo5
# Assay: as above
# Summary of the method: as §1
row,Binder,SPOT peptide array binding signal intensity
1,SLSRRRFSLPSMPNV,9.25

# Biological target: ScNbp2
# Assay: as above
# Summary of the method: as §1
row,Binder,SPOT peptide array binding signal intensity
1,SLSRRRFSLPSMPNV,350

# Biological target: ScPex13
# Assay: as above
# Summary of the method: as §1
row,Binder,SPOT peptide array binding signal intensity
1,SLSRRRFSLPSMPNV,38

# Biological target: ScRvs167
# Assay: as above
# Summary of the method: as §1
row,Binder,SPOT peptide array binding signal intensity
1,SLSRRRFSLPSMPNV,37.3

# Biological target: ScSho1
# Assay: as above
# Summary of the method: as §1
row,Binder,SPOT peptide array binding signal intensity
1,SLSRRRFSLPSMPNV,743

# Biological target: ScSla1-D1-D2
# Assay: as above
# Summary of the method: as §1
row,Binder,SPOT peptide array binding signal intensity
1,SLSRRRFSLPSMPNV,636

# Biological target: ScSla1-D3
# Assay: as above
# Summary of the method: as §1
row,Binder,SPOT peptide array binding signal intensity
1,SLSRRRFSLPSMPNV,97.8

# Biological target: SpAbp1-D1
# Assay: as above
# Summary of the method: as §1
row,Binder,SPOT peptide array binding signal intensity
1,SLSRRRFSLPSMPNV,416

# Biological target: SpBbc1
# Assay: as above
# Summary of the method: as §1
row,Binder,SPOT peptide array binding signal intensity
1,SLSRRRFSLPSMPNV,8

# Biological target: SpBzz1-D1
# Assay: as above
# Summary of the method: as §1
row,Binder,SPOT peptide array binding signal intensity
1,SLSRRRFSLPSMPNV,311

# Biological target: SpBzz1-D2
# Assay: as above
# Summary of the method: as §1
row,Binder,SPOT peptide array binding signal intensity
1,SLSRRRFSLPSMPNV,1.75

# Biological target: SpCyk3
# Assay: as above
# Summary of the method: as §1
row,Binder,SPOT peptide array binding signal intensity
1,SLSRRRFSLPSMPNV,18

# Biological target: SpHof1
# Assay: as above
# Summary of the method: as §1
row,Binder,SPOT peptide array binding signal intensity
1,SLSRRRFSLPSMPNV,248

# Biological target: SpHof1-2
# Assay: as above
# Summary of the method: as §1
row,Binder,SPOT peptide array binding signal intensity
1,SLSRRRFSLPSMPNV,58.5

# Biological target: SpHof1-3
# Assay: as above
# Summary of the method: as §1
row,Binder,SPOT peptide array binding signal intensity
1,SLSRRRFSLPSMPNV,440

# Biological target: SpHse1
# Assay: as above
# Summary of the method: as §1
row,Binder,SPOT peptide array binding signal intensity
1,SLSRRRFSLPSMPNV,662

# Biological target: SpLsb1
# Assay: as above
# Summary of the method: as §1
row,Binder,SPOT peptide array binding signal intensity
1,SLSRRRFSLPSMPNV,270

# Biological target: SpLsb4
# Assay: as above
# Summary of the method: as §1
row,Binder,SPOT peptide array binding signal intensity
1,SLSRRRFSLPSMPNV,106

# Biological target: SpMyo1
# Assay: as above
# Summary of the method: as §1
row,Binder,SPOT peptide array binding signal intensity
1,SLSRRRFSLPSMPNV,15.5

# Biological target: SpNbp2
# Assay: as above
# Summary of the method: as §1
row,Binder,SPOT peptide array binding signal intensity
1,SLSRRRFSLPSMPNV,235

# Biological target: SpPex13
# Assay: as above
# Summary of the method: as §1
row,Binder,SPOT peptide array binding signal intensity
1,SLSRRRFSLPSMPNV,49

# Biological target: SpRvs167
# Assay: as above
# Summary of the method: as §1
row,Binder,SPOT peptide array binding signal intensity
1,SLSRRRFSLPSMPNV,14

# Biological target: SpSla1-D1-D2
# Assay: as above
# Summary of the method: as §1
row,Binder,SPOT peptide array binding signal intensity
1,SLSRRRFSLPSMPNV,5

# Biological target: SpSla1-D3
# Assay: as above
# Summary of the method: as §1
row,Binder,SPOT peptide array binding signal intensity
1,SLSRRRFSLPSMPNV,19
